Results on 38 compounds are retold here after PubChem BioAssay (NCI).

This is part of a sample that, as a whole, favours compounds with a hit. Of some 83,000 tested, about 20% had one in any assay.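 Values shown are percent growth following 48 h exposure of cells in 96-well plates to a single concentration of compound; below 10 was considered active.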 Unmarked numbers belong to inactive results. The source made the active and inactive calls.

For the first experiment, the system named is UACC-62 melanoma. The experiment in a line: NCI-60 one-dose screen, 48 h (100 = growth as untreated, 0 = no growth, -100 = all killed). The note with it: 10 µM unless noted.
For the compound `COc1ccc2c(c1)OC1=C(C(=O)OC1)C2c1cc(OC)c2c(c1)OCCO2` (stereo unspecified), the growth was 36.3%. On to `O=S1(=O)NCCN1CCNc1nccc(-c2c(-c3cccc(O)c3)nc3sccn23)n1`, for which the growth is 6.31% (active). The same measure, in the same setting: the value for `O=C(CC(=O)C(F)(F)C(F)(F)C(F)(F)F)c1cc2ccccc2o1` was 104%. As to `Clc1cc2nc(-c3ccccc3)c(-c3ccccc3)nc2cc1Cl`, the growth is 84.7%. Same read-out and setting: the value for `CC(C)(C)c1ccc(C(=O)Nc2sc3cc(O)ccc3c2C(N)=O)cc1` was 104%; that for `CC1=CCC2C1CC=C(C)C(CC[C@H]1[C@@](C)(O)CCC3OC(C)(C)[C@H](OC(=O)c4ccccc4)CC[C@@]31C)C2(C)C` (stereo partly specified) was 67.4%. Same read-out and setting: in the case of `CC(=O)C1CCC2C3CC(C)=C4CC(O)CCC4(C)C3CCC12C` (stereo unspecified) it was 91.6%; in that of `CCN(CCC#N)c1ccccc1`, 98.2%; in that of `O=S1(=O)NCCCN1CCNc1nccc(-c2c(-c3cccc(O)c3)nc3sccn23)n1`, -6.85% (active). On the same count and under the same terms, in the case of `COc1ccc(-c2conc2-n2nc(-c3ccccc3)nc2-c2ccccc2)cc1` it was 103%. For `COc1ccccc1CNCCCN1C(=O)c2ccc3c4c(ccc(c24)C1=O)C(=O)N(CCCCNCCCN)C3=O`, the growth is -68.7% (active). Still for that read-out and setting: in the case of `Cc1ccc(C(=O)CC(=O)C(F)(F)C(F)(F)C(F)(F)F)s1` it was 96.6%; in that of `O=C1CCCN1C(O)CCN(Cc1ccccc1)Cc1ccc(Cl)cc1` (stereo unspecified), 102%; in that of `Nc1c(N)c2ccccc2c2ccccc12`, 95%.

`CCOC(=O)C1=C(C)NC(=S)NC1c1ccccc1` (stereo unspecified): the growth is 95.6%. Consider `CCOC(=O)C1=C(C(=O)OCC)N(c2cc(OC)c(OC)c(OC)c2)C(N)=C(C#N)C1c1cc(=O)[nH]c2ccccc12` (stereo unspecified), for which the growth was 88.6%. The same measure, in the same setting: the value for `CC(=O)Nc1ccc(/C=N/N2CCCCCC2)cc1` was 95.9%. On the same count and under the same terms, the value for `CCOC(=O)c1cnc(SCC)nc1SC#N` was 94.3%; that for `COc1cc(OC)c(C(=O)/C=C/c2cccc(OC(C)=O)c2)cc1CC=C(C)C` was 47.3%; that for `COc1cc2ccc(C(C)=O)cc2cc1OC` was 89.4%.

Take `CN1CCCN(CCNc2nccc(-c3c(-c4cccc(O)c4)nc4sccn34)n2)S1(=O)=O`: the growth was -12.6% (active).

In the case of `CCN(CC)c1ccc(/C=C2/NC(=O)NC2=O)cc1`, the growth is 11.7%. As to `CCOC(=O)c1ccc2c(c1)[n+](=O)c(C(=O)c1ccc3ccccc3c1)c(C(F)(F)F)n2[O-]`, the growth was -97.2% (active).

Another experiment relates to LOX IMVI melanoma. The description is as above. The note with it: 10 µM unless noted.
For the compound `COc1cc(C2CC(=O)Nc3c2cnn3C)cc(OC)c1OC` (stereo unspecified), the growth is 106%.

`C=C(c1ccc(C(=O)NCCCn2ccnc2)cc1)c1cc2c(cc1C)C(C)(C)CCC2(C)C`: the growth was -25.7% (active). The same measure, in the same setting: in the case of `Nc1c(Br)cc2c(c1Br)Cc1cc(Cl)ccc1-2` it was 89.3%; in that of `CCCCCCCCCCCCNC(=O)N[C@H](C(=O)N[C@H]1/C=C/CCNC(=O)/C=C/[C@H](C)NC1=O)C(C)C`, -89.2% (active).

Take `C=C(C)[C@@H]1CC[C@]2(C(=O)NS(=O)(=O)c3ccccc3)CC[C@]3(C)[C@H](CC[C@@H]4[C@@]5(C)CC[C@H](OC(=O)NS(=O)(=O)c6ccccc6)C(C)(C)[C@@H]5CC[C@]43C)[C@@H]12`: the growth was 4.7% (active).

`FC(F)(F)c1cc(-c2nnc3n2N=C(Cl)CS3)cc(C(F)(F)F)c1`: the growth is 77.1%.

In the case of `Cc1cc(-c2ccccc2)on1`, the growth was 99.4%. On the same count and under the same terms, in the case of `CNC(=O)c1c(NC(=O)c2cccc(C(F)(F)F)c2)sc2c1CCC(=O)C2` it was -49.6% (active). Same read-out and setting: the value for `COc1ccccc1/C=C/C(=O)CCC(=O)O` was 99.8%. Same read-out and setting: the value for `NNc1ccc(S(N)(=O)=O)cc1` was 86.4%; that for `CCc1c(C)c2ccc(O)c(-c3cc(-c4ccccc4)c(C#N)c(=O)[nH]3)c2oc1=O` was 93.1%; that for `O=C1OCC2=C1C(c1ccccc1)c1cc3c(cc1N2CCO)OCO3` (stereo unspecified) was 37%. In the case of `CCCCCCCCCCCCNC(=O)N[C@H](C(=O)N[C@H]1/C=C/OCCNC(=O)/C=C/[C@H](C(C)C)NC1=O)C(C)C`, the growth was 55.7%. Same read-out and setting: the value for `COc1ccc(-n2nc(C(=O)Nc3ccc(F)cc3)nc2-c2cc(OC)c(OC)c(OC)c2)cc1` was 94.3%. Still for that read-out and setting: in the case of `COc1ccc2c(c1)OC1=C(C(=O)OC1)C2c1cc(OC)c2c(c1)OCCO2` (stereo unspecified) it was 21.3%; in that of `O=S1(=O)NCCN1CCNc1nccc(-c2c(-c3cccc(O)c3)nc3sccn23)n1`, 55%; in that of `O=C(CC(=O)C(F)(F)C(F)(F)C(F)(F)F)c1cc2ccccc2o1`, 92.4%.

Regarding `Clc1cc2nc(-c3ccccc3)c(-c3ccccc3)nc2cc1Cl`, the growth was 86.2%. Still for that read-out and setting: in the case of `CC(C)(C)c1ccc(C(=O)Nc2sc3cc(O)ccc3c2C(N)=O)cc1` it was 23.3%; in that of `CC1=CCC2C1CC=C(C)C(CC[C@H]1[C@@](C)(O)CCC3OC(C)(C)[C@H](OC(=O)c4ccccc4)CC[C@@]31C)C2(C)C` (stereo partly specified), 67%. Turning to `CC(=O)C1CCC2C3CC(C)=C4CC(O)CCC4(C)C3CCC12C` (stereo unspecified), the growth is 92.1%. The same measure, in the same setting: the value for `CCCCCCCCCCCCCC` was 94.9%; that for `CCN(CCC#N)c1ccccc1` was 102%; that for `O=S1(=O)NCCCN1CCNc1nccc(-c2c(-c3cccc(O)c3)nc3sccn23)n1` was 20.1%. Still for that read-out and setting: in the case of `COc1ccc(-c2conc2-n2nc(-c3ccccc3)nc2-c2ccccc2)cc1` it was 92.6%. Same read-out and setting: in the case of `COc1ccccc1CNCCCN1C(=O)c2ccc3c4c(ccc(c24)C1=O)C(=O)N(CCCCNCCCN)C3=O` it was -10% (active); in that of `Cc1ccc(C(=O)CC(=O)C(F)(F)C(F)(F)C(F)(F)F)s1`, 104%.

`O=C1CCCN1C(O)CCN(Cc1ccccc1)Cc1ccc(Cl)cc1` (stereo unspecified): the growth is 97.2%.

Regarding `Nc1c(N)c2ccccc2c2ccccc12`, the growth is 101%.

Take `CCOC(=O)C1=C(C)NC(=S)NC1c1ccccc1` (stereo unspecified): the growth was 101%. Same read-out and setting: in the case of `CCOC(=O)C1=C(C(=O)OCC)N(c2cc(OC)c(OC)c(OC)c2)C(N)=C(C#N)C1c1cc(=O)[nH]c2ccccc12` (stereo unspecified) it was 93.7%; in that of `CC(=O)Nc1ccc(/C=N/N2CCCCCC2)cc1`, 101%; in that of `CCOC(=O)c1cnc(SCC)nc1SC#N`, 83%.

Consider `COc1cc(OC)c(C(=O)/C=C/c2cccc(OC(C)=O)c2)cc1CC=C(C)C`, for which the growth was 48.3%. On the same count and under the same terms, the value for `COc1cc2ccc(C(C)=O)cc2cc1OC` was 92.3%; that for `CN1CCCN(CCNc2nccc(-c3c(-c4cccc(O)c4)nc4sccn34)n2)S1(=O)=O` was 14.2%. Still for that read-out and setting: the value for `CCN(CC)c1ccc(/C=C2/NC(=O)NC2=O)cc1` was 46.4%; that for `CCOC(=O)c1ccc2c(c1)[n+](=O)c(C(=O)c1ccc3ccccc3c1)c(C(F)(F)F)n2[O-]` was -97.5% (active).
